# Experimental data published in PubChem BioAssay (Tox21).
# A number with no mark means an inactive call. Records with an inconclusive call do not appear. Where a call stands in place of a potency, no number is given. Activity calls are given as the source filed them. Unless noted, calls follow the shape of the dose curve; as a rule, active = well fitted curve in the direction sought with a large enough effect in the repeat runs; inconclusive = weak or mixed curves; inactive = no such curve, though single readings can be large; an effect the other way counts as inactive or inconclusive.
# Experiments:
# [1] = qHTS assay for small molecule agonists of the p53 signaling pathway (AID 651631; calls by dose curve; also: nearly all actives have a fitted effect of over 15% in size; also: potency is read from the fitted curve at half-maximal effect)
# Outline: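 Read-out is beta-lactamase FRET fluorescence measured 2 h after substrate addition at room temperature, in HCT-116 cells with a p53 response element-driven reporter exposed to compounds for 16 h at 37 °C.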
# [2] = qHTS assay for small molecules that induce genotoxicity in human embryonic kidney cells expressing luciferase-tagged ATAD5 (AID 651632); also: nearly all actives have a fitted effect of over 15% in size; also: potency is read from the fitted curve at half-maximal effect
# Outline: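 Concentration-response screen for ATAD5 upregulation in HEK293T luciferase reporter cells; 16 hr treatment at 37C, then luminescence after 30 min with Amplite at room temperature.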
# [3] = qHTS assay for small molecule agonists of the p53 signaling pathway - cell viability (AID 651633; calls by dose curve; also: nearly all actives have a fitted effect of over 30% in size; also: potency is read from the fitted curve at half-maximal effect)
# Outline: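 Viability counter-read: CellTiter-Glo luminescence (30 min, room temperature) in the same p53RE-bla plates. These plates had been exposed to compounds for 16 h at 37 C.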
# [4] = qHTS assay for small molecules that induce genotoxicity in human embryonic kidney cells expressing luciferase-tagged ATAD5 - cell viability (AID 651634; calls by dose curve; also: nearly all actives have a fitted effect of over 25% in size; also: potency is read from the fitted curve at half-maximal effect)
# Outline: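 15.5 hr compound or vehicle exposure of HEK293T cells expressing luciferase-tagged ATAD5 at 37C; live-cell protease activity is read by fluorescence after 30 min of CellTiter-Fluor.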
# [5] = qHTS assay for small molecule disruptors of the mitochondrial membrane potential - cell viability (AID 720634; calls by dose curve;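 also: human HepG2 liver cancer cells; series mostly up to about 83 µM; nearly all actives have a fitted effect of over 20% in size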)
# Outline: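 In this qHTS format, HepG2 cells plated overnight were pinned with compound, incubated 1 hr, and assayed for ATP luminescence with CellTiter-Glo after m-MPI dye addition.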
# [6] = qHTS assay for small molecule disruptors of the mitochondrial membrane potential (AID 720635); also: potency is read from the fitted curve at half-maximal effect
# Outline: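 Mitochondrial membrane potential tracked with Mito-MPS dye, red aggregates (ex 540/em 590 nm) against green monomers (ex 490/em 535 nm). Compound treatment 1 hr at 37C, dye 30 min in HepG2.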
# [7] = qHTS assay to test for compound auto fluorescence at 590 nm (red) in HepG2 cells (AID 720674)
# Outline: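 Red autofluorescence (Ex/Em 540/590 nm, Rose Bengal sodium equivalents) was measured in HepG2 cells, 2,000 per well in MEM plus 10% FBS, plated overnight at 37 C. Readings were taken 1 hr after adding 23 nL compound or DMSO, at 37 C and 5% CO2.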
# [8] = qHTS assay to test for compound auto fluorescence at 460 nm (blue) in HEK293 cells (AID 720678)
# Outline: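 Blue-channel (Ex/Em 405/460 nm) intensity measured in HEK293 cultures after overnight compound exposure at 37C; signal expressed relative to triamterene. Cells plated 2,000 per well in 10% dialyzed FBS medium and allowed 4-5 hr to attach.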
# [9] = qHTS assay to test for compound auto fluorescence at 590 nm (red) in HEK293 cells (AID 720679)
# Outline: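 Red-channel autofluorescence (Ex/Em 540/590 nm; Rose Bengal sodium reference) was measured after overnight 37C, 5% CO2 exposure of attached HEK293 cells, 2,000 per well in medium with 10% dialyzed FBS.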
# [10] = qHTS assay to test for compound auto fluorescence at 535 nm (green) in HepG2 cells (AID 720675)
Compound,Potency [1],Potency [2],Potency [3],Potency [4],Potency [5],Potency [6],outcome [7],Potency [8],outcome [9],outcome [10],"fluorescence, relative to Rose Bengal [7]","fluorescence, % of triamterene [8]","fluorescence, % of fluorescent control [9]"
CCOC(=O)c1ccc(I)cc1,inactive,inactive,inactive,inactive,inactive,inactive,inactive,inactive,inactive,–,–,–,–
NC(=O)c1ccncc1,inactive,inactive,inactive,inactive,inactive,inactive,inactive,inactive,inactive,inactive,–,–,–
CC[C@]1(O)C[C@H]2CN(CCc3c([nH]c4ccccc34)[C@@](C(=O)OC)(c3cc4c(cc3OC)N(C=O)[C@H]3[C@@](O)(C(=O)OC)[C@H](OC(C)=O)[C@]5(CC)C=CCN6CC[C@]43[C@@H]65)C2)C1,0.0084 µM (active),0.75 µM (active),inactive,0.0473 µM (active),inactive,3.76 µM (active),inactive,inactive,inactive,inactive,–,–,–
CCOC(=O)c1ccccc1C(=C1C=C(Br)C(=O)C(Br)=C1)c1cc(Br)c(O)c(Br)c1,7.24 µM (active),inactive,7.24 µM (active),40.7 µM (active),inactive,20.4 µM (active),inactive,inactive,inactive,inactive,–,–,–
Cc1ccco1,inactive,inactive,inactive,inactive,inactive,inactive,inactive,inactive,inactive,inactive,–,–,–
CC(=O)[C@H]1[C@H](C#N)C[C@H]2[C@@H]3CC=C4C[C@@H](O)CC[C@]4(C)[C@H]3CC[C@@]21C,inactive,inactive,inactive,inactive,inactive,inactive,inactive,inactive,inactive,inactive,–,–,–
CC(=O)OCC[N+](C)(C)C,inactive,inactive,inactive,inactive,inactive,inactive,inactive,inactive,inactive,inactive,–,–,–
O=C(O)CCC(=O)C(=O)O,inactive,inactive,inactive,inactive,inactive,inactive,inactive,inactive,inactive,inactive,–,–,–
O=C(O)C[C@H](NC(=O)OCc1ccccc1)C(=O)O,inactive,inactive,inactive,inactive,inactive,inactive,inactive,inactive,inactive,inactive,–,–,–
CCOC(=O)/C=C/C(=O)OCC,inactive,inactive,inactive,inactive,inactive,inactive,–,inactive,inactive,–,–,–,–
CC1CC(C)C(=O)C1=O (stereo not drawn),inactive,inactive,inactive,inactive,inactive,inactive,inactive,inactive,inactive,–,–,–,–
Nc1ncnc2c1ncn2[C@H]1CC[C@@H](CO)O1,inactive,inactive,inactive,inactive,inactive,inactive,–,inactive,inactive,inactive,–,–,–
CC(C)(O)c1ccc(CNC(=O)c2cccnc2Oc2ccc3nonc3c2)cc1,inactive,inactive,inactive,inactive,inactive,inactive,inactive,inactive,inactive,inactive,–,–,–
CCCCCCCC/C=C\CCCCCCCCCCCC(=O)O,inactive,inactive,inactive,inactive,inactive,inactive,inactive,inactive,inactive,inactive,–,–,–
C1C[C@@H]2[C@H]3CC[C@H](C3)[C@@H]2C1,inactive,inactive,inactive,inactive,inactive,–,inactive,inactive,inactive,inactive,–,–,–
C=COCC(C)C,inactive,inactive,inactive,inactive,inactive,–,inactive,inactive,inactive,inactive,–,–,–
O=C1NC(=O)c2cc([N+](=O)[O-])ccc21,inactive,inactive,inactive,inactive,inactive,–,inactive,inactive,inactive,–,–,–,–
NCCNCCO,inactive,inactive,inactive,inactive,–,inactive,inactive,inactive,inactive,inactive,–,–,–
C[C@@H](O[C@H]1OCCN(Cc2n[nH]c(=O)[nH]2)[C@H]1c1ccc(F)cc1)c1cc(C(F)(F)F)cc(C(F)(F)F)c1,29.8 µM (active),inactive,23.7 µM (active),23.7 µM (active),inactive,–,inactive,inactive,inactive,inactive,–,–,–
CCC1(CO)COCOC1,inactive,inactive,inactive,inactive,inactive,–,inactive,inactive,inactive,inactive,–,–,–
COc1cc(N)c(Cl)cc1C(=O)NC1CCN(CCCOc2ccc(F)cc2)CC1OC (stereo not drawn),inactive,inactive,inactive,inactive,inactive,–,–,–,–,–,0.956% [at 18.6 µM],-0.493% [at 18.6 µM],0.102% [at 18.6 µM]
CC(C)=CCC/C(C)=C/CC/C(C)=C/CCC(=O)OC/C=C(\C)CCC=C(C)C,inactive,inactive,inactive,inactive,inactive,–,inactive,inactive,inactive,inactive,–,–,–
CC(C)COCC(CN(Cc1ccccc1)c1ccccc1)N1CCCC1 (stereo not drawn),13.3 µM (active),inactive,11.9 µM (active),9.44 µM (active),–,–,inactive,inactive,inactive,inactive,–,–,–
